Values joined by “and” are separate entries in the source; they are usually repeats but may differ in a detail not shown here. Equal entries are not always repeated. Records with an inconclusive call do not appear. A structure can be active in one record and inactive in another. Active and inactive are the calls of the source. Rule for the calls, unless noted: active = hit-call score of the fitted dose curve at least 0.9, where 1 is the maximum; inconclusive = response in the unintended direction; inactive = score below 0.9.
Target: Peroxisome proliferator-activated receptor gamma (Homo sapiens) (UniProt P37231)
Sequence (P37231 whole entry, looked up): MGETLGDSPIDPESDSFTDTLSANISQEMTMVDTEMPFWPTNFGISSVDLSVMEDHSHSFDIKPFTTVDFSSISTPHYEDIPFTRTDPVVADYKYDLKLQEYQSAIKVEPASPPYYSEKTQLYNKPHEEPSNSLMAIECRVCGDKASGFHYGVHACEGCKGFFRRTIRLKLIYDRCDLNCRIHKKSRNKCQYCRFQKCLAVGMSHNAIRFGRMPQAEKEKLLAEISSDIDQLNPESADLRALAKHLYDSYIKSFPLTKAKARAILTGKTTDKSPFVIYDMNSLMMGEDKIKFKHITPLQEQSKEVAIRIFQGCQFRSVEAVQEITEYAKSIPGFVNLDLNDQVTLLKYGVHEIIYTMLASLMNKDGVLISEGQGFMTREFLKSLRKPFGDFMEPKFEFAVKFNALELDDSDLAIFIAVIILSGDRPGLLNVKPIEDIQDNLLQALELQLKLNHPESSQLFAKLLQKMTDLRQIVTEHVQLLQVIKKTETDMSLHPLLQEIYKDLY
Test: ATG_hPPARg_XSP2: Attagene TRANS-FACTORIAL Multi-Species (XSP2) HepG2 Assay for human Peroxisome Proliferator-activated Receptor gamma (PPARg) (AID 2283829);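 note: actives raise reporter mRNA above DMSO so AC50 reflects PPARg activation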
In short: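 HepG2 cells transiently transfected with multiplexed GAL4-UAS reporter units for chimeric NR-Gal4 receptors, dosed 24 h. Reporter mRNA quantified by RT-PCR, 6-FAM labeling, HpaI digestion and capillary electrophoresis; gain-of-signal fitted against DMSO baseline.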

Row | Structure (SMILES) | AC50 | outcome
1 | O=c1c(O)c(-c2ccc(O)cc2)oc2cc(O)cc(O)c12 | 12.5 µM (active) and 7.02 µM (active) | 
2 | BrCc1cccc(Oc2ccccc2)c1 | 58.6 µM (active) and 35.6 µM (active) | 
3 | Cc1cc(=O)oc2cc(N(C)C)ccc12 | 24.8 µM (active) and 17 µM (active) | 
4 | Oc1ccc2cc(SSc3ccc4cc(O)ccc4c3)ccc2c1 | 4.81 µM (active) and 4.29 µM (active) | 
5 | Clc1ccc(C(c2ccccc2Cl)C(Cl)Cl)cc1 (stereo unspecified) |  | inactive
6 | OCc1cccc(Oc2ccccc2)c1 | 60.3 µM (active) and 36.7 µM (active) | 

Target: mouse Peroxisome Proliferator-activated Receptor gamma (PPARg), Pparg (gene 19016) (UniProt P37238)
Sequence (P37238 whole entry, looked up): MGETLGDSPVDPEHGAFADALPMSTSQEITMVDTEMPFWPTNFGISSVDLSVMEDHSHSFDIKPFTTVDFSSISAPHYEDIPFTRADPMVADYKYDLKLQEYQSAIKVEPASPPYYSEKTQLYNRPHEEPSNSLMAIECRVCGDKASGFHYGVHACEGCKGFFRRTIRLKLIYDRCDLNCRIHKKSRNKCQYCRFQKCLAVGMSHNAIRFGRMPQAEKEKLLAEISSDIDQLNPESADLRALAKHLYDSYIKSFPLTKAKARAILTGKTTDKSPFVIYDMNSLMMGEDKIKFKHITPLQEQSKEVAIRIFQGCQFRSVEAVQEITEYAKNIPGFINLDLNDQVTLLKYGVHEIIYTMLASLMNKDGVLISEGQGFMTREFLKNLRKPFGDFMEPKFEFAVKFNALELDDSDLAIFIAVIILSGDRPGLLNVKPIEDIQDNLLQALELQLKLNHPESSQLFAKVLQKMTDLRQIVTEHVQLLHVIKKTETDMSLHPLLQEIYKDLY
Test: ATG_mPPARg_XSP2: Attagene TRANS-FACTORIAL Multi-Species (XSP2) HepG2 Assay for mouse Peroxisome Proliferator-activated Receptor gamma (PPARg) (AID 2283830);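 note: hits are gains in reporter mRNA above DMSO so AC50 marks activation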
In short: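 HepG2 cells transiently transfected with GAL4-UAS reporter units for chimeric NR-Gal4 proteins including mouse PPARg, exposed 24 h; medium contained 3 nM 6-alpha-fluorotestosterone and 1.5 nM norgestrel. Reporter mRNA quantified by RT-PCR, HpaI digestion and capillary electrophoresis, vs DMSO.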

Row | Structure (SMILES) | AC50 | outcome
7 | O=c1c(O)c(-c2ccc(O)cc2)oc2cc(O)cc(O)c12 | 12 µM (active) | 
8 | BrCc1cccc(Oc2ccccc2)c1 | 66.6 µM (active) and 39 µM (active) | 
9 | Cc1cc(=O)oc2cc(N(C)C)ccc12 | 33.5 µM (active) and 27.8 µM (active) | 
10 | Oc1ccc2cc(SSc3ccc4cc(O)ccc4c3)ccc2c1 | 7.19 µM (active) and 5.11 µM (active) | 
11 | Clc1ccc(C(c2ccccc2Cl)C(Cl)Cl)cc1 (stereo unspecified) |  | inactive
12 | OCc1cccc(Oc2ccccc2)c1 | 40.6 µM (active) and 34.9 µM (active) | 

Target: Nuclear receptor subfamily 1 group I member 2 (Mus musculus) (UniProt O54915)
Sequence (O54915 whole entry, looked up): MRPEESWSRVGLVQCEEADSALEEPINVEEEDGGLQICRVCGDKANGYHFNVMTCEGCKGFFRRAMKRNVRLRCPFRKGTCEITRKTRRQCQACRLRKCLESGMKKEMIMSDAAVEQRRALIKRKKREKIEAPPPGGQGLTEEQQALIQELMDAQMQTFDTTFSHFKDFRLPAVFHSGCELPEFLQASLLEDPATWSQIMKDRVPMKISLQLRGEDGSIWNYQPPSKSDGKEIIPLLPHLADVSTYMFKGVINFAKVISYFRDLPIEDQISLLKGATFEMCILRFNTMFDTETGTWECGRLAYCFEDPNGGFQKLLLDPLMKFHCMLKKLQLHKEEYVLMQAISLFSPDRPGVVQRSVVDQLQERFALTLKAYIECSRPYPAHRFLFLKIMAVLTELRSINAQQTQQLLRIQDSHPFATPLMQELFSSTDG
Test: ATG_mPXR_XSP2: Attagene TRANS-FACTORIAL Multi-Species (XSP1) HepG2 Assay for mouse Pregnane X Receptor (PXR) (AID 2283831)
In short: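 HepG2 cells transiently transfected with GAL4-UAS reporter units expressing chimeric NR-GAL4 proteins; reporter mRNA measured 24 h after dosing by RT-PCR with 6-FAM labelling and capillary electrophoresis, gain of signal relative to DMSO.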

Row | Structure (SMILES) | outcome | AC50
13 | O=c1c(O)c(-c2ccc(O)cc2)oc2cc(O)cc(O)c12 | inactive | 
14 | BrCc1cccc(Oc2ccccc2)c1 | inactive | 27.7 µM (active)
15 | Cc1cc(=O)oc2cc(N(C)C)ccc12 |  | 4.03 µM (active) and 6.44 µM (active)
16 | CCCCC(CC)COC(=O)c1ccc(O)cc1 (stereo unspecified) |  | 56.4 µM (active)
17 | Oc1ccc2cc(SSc3ccc4cc(O)ccc4c3)ccc2c1 |  | 36.2 µM (active) and 20.8 µM (active)
18 | Clc1ccc(C(c2ccccc2Cl)C(Cl)Cl)cc1 (stereo unspecified) |  | 5.19 µM (active) and 5.09 µM (active)
19 | OCc1cccc(Oc2ccccc2)c1 | inactive | 57.4 µM (active)

Target: zebrafish Thyroid Hormone Receptor alpha (TRa), thraa (gene 30670) (UniProt Q98867)
Sequence (Q98867 whole entry, looked up, the tested form may be a part): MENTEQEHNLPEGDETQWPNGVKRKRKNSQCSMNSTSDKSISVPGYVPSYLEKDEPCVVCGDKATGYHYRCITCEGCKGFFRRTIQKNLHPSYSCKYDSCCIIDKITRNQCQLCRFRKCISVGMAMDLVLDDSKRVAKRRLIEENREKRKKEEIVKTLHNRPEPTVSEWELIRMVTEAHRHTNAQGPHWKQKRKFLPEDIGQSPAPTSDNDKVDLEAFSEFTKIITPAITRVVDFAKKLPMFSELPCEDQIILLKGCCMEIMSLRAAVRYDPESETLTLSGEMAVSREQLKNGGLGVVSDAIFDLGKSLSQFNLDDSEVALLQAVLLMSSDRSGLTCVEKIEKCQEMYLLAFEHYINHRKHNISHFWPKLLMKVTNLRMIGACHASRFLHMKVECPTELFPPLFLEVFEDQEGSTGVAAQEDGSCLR
Test: ATG_zfTRa_XSP2: Attagene TRANS-FACTORIAL Multi-Species (XSP1) HepG2 Assay for zebrafish Thyroid Hormone Receptor alpha (TRa) (AID 2283832);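 note: actives raise zebrafish TRa-Gal4 reporter transcript above DMSO baseline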
Experimental: ATG_XSP2_multi-species_TRANS is a cell-based, multiplexed assay created by modifying the existing Attagene TRANS-FACTORIAL system to include a panel of nuclear receptors from some or all the following species: human (Homo sapiens), mouse (Mus musculus), frog (Xenopus laevis), zebrafish (Danio rerio), chicken (Gallus gallus), and turtle (Chrysemys picta). The ECOTOX-FACTORIAL format uses HepG2, a human liver cell line, with measurements taken at 24 hours after chemical dosing in a 24-well plate. Xsp2 included 3 nM 6-alpha-fluorotestosterone and 1.5 nM norgestrel to stimulate the androgen receptor.ATG_zfTRa_XSP2 is one of 29 assay components measured or calculated from the ATG_XSP2_multi-species_TRANS assay. It is designed to make measurements of mRNA induction, a form of inducible reporter, as detected with fluorescence intensity signals by Reverse transcription polymerase chain reaction (RT-PCR) and Capillary electrophoresis technology.The assay endpoint ATG_zfTRa_XSP2 was analyzed in the positive analysis fitting direction relative to DMSO as the negative control and baseline of activity. Using a type of inducible reporter, measures of mRNA for gain-of-signal activity can be used to understand the reporter gene at the transcription factor-level as they relate to the gene TR. Furthermore, this assay endpoint can be referred to as a primary readout, because this assay has produced multiple assay endpoints where this one serves a reporter gene function. To generalize the intended target to other relatable targets, this assay endpoint is annotated to the nuclear receptor intended target family, where the subfamily is non-steroidal.
Human liver HepG2 cells are transiently transfected with multiple reporter transcription units (MRTUs) in 6-well plates using FuGene 6 reagent (Roche; 3 ml FuGene/1 mg DNA). The MRTU constructs are regulated by a cis-regulating element (promoter). […] A major difference between the CIS and TRANS system is that in CIS activities of endogenous TFs are measured, whereas the TRANS assay evaluates changes in activities of exogenous, chimeric NR-Gal4 proteins. […] At the end of 24 hour incubation, total RNA was isolated using TriZol reagent (Invitrogen). The isolated RNA is then reverse-transcribed using oligo(dT) primer and Mo-MLV reverse transcriptase (Invitrogen) with DNAse I (Ambion) treatment for 30 min. The one-tenth of the produced cDNA was amplified by PCR using Taq DNA polymerase (Invitrogen) and two reporter sequence-specific primers. The PCR products were fluorescently labeled by primer extension with 6-arboxyfluorescein (6-FAM) 5'-labeled reporter sequence-specific primer (2 min at 95 C, 20 s at 68 C and 10 min at 72 C) and these products were digested with 5U of HpaI (New England Biolabs) for 2h at 37 C. The fragments were purified using Qiaquick PCR columns (Qiagen), analyzed on an ABI 3130xL genetic analyzer (Applied Biosystems) with peak positions identified by using a set of X-rhodamine (ROX)-labeled MapMarker1000 molecular weight standards (BioVentures). The raw capillary electrophoresis data was processed using Attagraph software (Attagene).

Row | Structure (SMILES) | outcome | AC50
20 | O=c1c(O)c(-c2ccc(O)cc2)oc2cc(O)cc(O)c12 | inactive | 
21 | BrCc1cccc(Oc2ccccc2)c1 | inactive | 
22 | Cc1cc(=O)oc2cc(N(C)C)ccc12 | inactive | 
23 | CCCCC(CC)COC(=O)c1ccc(O)cc1 (stereo unspecified) | inactive | 
24 | Oc1ccc2cc(SSc3ccc4cc(O)ccc4c3)ccc2c1 | inactive | 156 µM (active)
25 | Clc1ccc(C(c2ccccc2Cl)C(Cl)Cl)cc1 (stereo unspecified) | inactive | 
26 | OCc1cccc(Oc2ccccc2)c1 | inactive | 

Test system: zebrafish Peroxisome Proliferator-activated Receptor gamma (PPARg), gene 557037
Test: ATG_zfPPARg_XSP2: Attagene TRANS-FACTORIAL Multi-Species (XSP2) HepG2 Assay for zebrafish Peroxisome Proliferator-activated Receptor gamma (PPARg) (AID 2283833);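 note: actives increase reporter signal over DMSO so AC50 reflects activation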
In short: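 HepG2 cells transiently transfected with GAL4-UAS reporter units expressing a zebrafish PPARg–GAL4 chimera; compound exposure 24 h. Reporter mRNA quantified by RT-PCR with fluorescent labelling and capillary electrophoresis; gain of signal fitted relative to DMSO baseline.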

Row | Structure (SMILES) | outcome | AC50
27 | O=c1c(O)c(-c2ccc(O)cc2)oc2cc(O)cc(O)c12 | inactive | 
28 | BrCc1cccc(Oc2ccccc2)c1 | inactive | 
29 | Cc1cc(=O)oc2cc(N(C)C)ccc12 | inactive | 
30 | CCCCC(CC)COC(=O)c1ccc(O)cc1 (stereo unspecified) |  | 60 µM (active)
31 | Oc1ccc2cc(SSc3ccc4cc(O)ccc4c3)ccc2c1 | inactive | 
32 | Clc1ccc(C(c2ccccc2Cl)C(Cl)Cl)cc1 (stereo unspecified) | inactive | 
33 | OCc1cccc(Oc2ccccc2)c1 | inactive | 

Test system: turtle Thyroid Hormone Receptor, alpha (TRa), gene 101949057
Test: ATG_trTRa_XSP2: Attagene TRANS-FACTORIAL Multi-Species (XSP1) HepG2 Assay for turtle Thyroid Hormone Receptor, alpha (TRa) (AID 2283834);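 note: hits raise reporter mRNA over the DMSO baseline so AC50 marks activators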
In short: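 HepG2 cells transiently transfected with multiplexed GAL4-UAS reporter units expressing chimeric NR-Gal4 proteins were dosed for 24 hours. Reporter mRNA was quantified by RT-PCR with 6-FAM labelling and capillary electrophoresis, gain of signal scored against DMSO.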

Row | Structure (SMILES) | outcome | AC50
34 | O=c1c(O)c(-c2ccc(O)cc2)oc2cc(O)cc(O)c12 | inactive | 
35 | BrCc1cccc(Oc2ccccc2)c1 | inactive | 
36 | Cc1cc(=O)oc2cc(N(C)C)ccc12 | inactive | 
37 | Oc1ccc2cc(SSc3ccc4cc(O)ccc4c3)ccc2c1 | inactive | 26.8 µM (active)
38 | OCc1cccc(Oc2ccccc2)c1 | inactive | 

Test system: not listed separately
Test: ATG_M_61_XSP2: Attagene TRANS-FACTORIAL Multi-Species (XSP2) HepG2 Assay for M61 Transcription Factor (Internal Marker) (AID 2283835; active = hit-call score of the fitted dose curve at least 0.9, where 1 is the maximum; inactive = score below 0.9;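 note: active means a rise in signal above the DMSO baseline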)
In short: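 HepG2 cells transiently transfected with multiple GAL4-UAS reporter units; reporter mRNA measured 24 h after dosing by RT-PCR, fluorescent labelling and capillary electrophoresis. Medium contained 3 nM 6-alpha-fluorotestosterone and 1.5 nM norgestrel; internal marker, DMSO baseline.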

Row | Structure (SMILES) | outcome
39 | O=c1c(O)c(-c2ccc(O)cc2)oc2cc(O)cc(O)c12 | inactive
40 | BrCc1cccc(Oc2ccccc2)c1 | inactive
41 | Cc1cc(=O)oc2cc(N(C)C)ccc12 | inactive
42 | Oc1ccc2cc(SSc3ccc4cc(O)ccc4c3)ccc2c1 | inactive
43 | Clc1ccc(C(c2ccccc2Cl)C(Cl)Cl)cc1 (stereo unspecified) | inactive
44 | OCc1cccc(Oc2ccccc2)c1 | inactive

Target: zebrafish Thyroid Hormone Receptor beta (TRb), thrb (gene 30607) (UniProt Q9PVE4)
Sequence (Q9PVE4 whole entry, looked up): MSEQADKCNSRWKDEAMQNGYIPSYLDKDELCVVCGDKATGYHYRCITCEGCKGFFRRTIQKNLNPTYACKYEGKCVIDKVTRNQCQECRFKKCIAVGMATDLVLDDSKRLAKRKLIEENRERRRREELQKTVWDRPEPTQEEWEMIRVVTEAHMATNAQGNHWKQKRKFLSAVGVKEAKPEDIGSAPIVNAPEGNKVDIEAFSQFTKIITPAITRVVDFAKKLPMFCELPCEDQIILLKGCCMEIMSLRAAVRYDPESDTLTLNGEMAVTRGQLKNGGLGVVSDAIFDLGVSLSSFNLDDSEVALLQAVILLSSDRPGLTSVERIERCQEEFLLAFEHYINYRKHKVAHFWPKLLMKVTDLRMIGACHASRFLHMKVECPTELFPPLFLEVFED
Test: ATG_zfTRb_XSP2: Attagene TRANS-FACTORIAL Multi-Species (XSP1) HepG2 Assay for zebrafish Thyroid Hormone Receptor beta (TRb) (AID 2283836);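 for AC50: potency for induction of reporter signal above DMSO so agonist direction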
In short: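 HepG2 cells transiently transfected with multiplexed GAL4-UAS reporter units expressing chimeric NR-Gal4 proteins; read 24 h after dosing. Reporter mRNA quantified by RT-PCR, 6-FAM labelling, HpaI digest and capillary electrophoresis; gain of signal fitted relative to DMSO.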

Row | Structure (SMILES) | outcome | AC50
45 | O=c1c(O)c(-c2ccc(O)cc2)oc2cc(O)cc(O)c12 | inactive | 
46 | BrCc1cccc(Oc2ccccc2)c1 | inactive | 
47 | Cc1cc(=O)oc2cc(N(C)C)ccc12 | inactive | 
48 | CCCCC(CC)COC(=O)c1ccc(O)cc1 (stereo unspecified) | inactive | 
49 | Oc1ccc2cc(SSc3ccc4cc(O)ccc4c3)ccc2c1 | inactive | 154 µM (active)
50 | Clc1ccc(C(c2ccccc2Cl)C(Cl)Cl)cc1 (stereo unspecified) | inactive | 
51 | OCc1cccc(Oc2ccccc2)c1 | inactive | 

— PubChem BioAssay (EPA / NIEHS)
